The source made the active and inactive calls. Rule for the calls: active = hit-call score of the fitted dose curve at least 0.9, where 1 is the maximum; inactive = score below 0.9.
Read-out: Interleukin-8 (IL8), CXCL8 (gene 3576)
Assay: BSK_3C_IL8: BioMAP Diversity Plus: 3C Assay for Interleukin-8 (IL8) Biomarker Activity (AID 2283020)
Conditions: primary human endothelial cells (HUVEC); actives raise or lower the signal
Protocol: BSK_3C is a cell-based, multiplexed-readout assay that uses umbilical vein endothelium, a human vascular primary cell, with measurements taken at 24 hours after chemical dosing in a 96-well plate.BSK_3C_IL8 is an assay component measured in the BSK_3C assay. It measures IL-8 antibody related to regulation of gene expression using ELISA technology.Data from the assay component BSK_3C_IL8 was analyzed into 1 assay endpoint. This assay endpoint, BSK_3C_IL8, was analyzed with bidirectional fitting relative to DMSO as the negative control and baseline of activity. Using a type of binding reporter, gain or loss-of-signal activity can be used to understand changes in the signaling as they relate to the gene CXCL8. Furthermore, this assay endpoint can be referred to as a primary readout, because this assay has produced multiple assay endpoints where this one serves a signaling function. To generalize the intended target to other relatable targets, this assay endpoint is annotated to the cytokine intended target family, where the subfamily is interleukins.
The levels of cell surface (or secreted, indicated by the prefix "s") biomarker endpoints were measured by ELISA. Overt cytotoxicity to cells in confluent adherent cultures (all systems other than the BT system) was assessed by measuring total protein levels using sulforhodamine B (SRB) staining in parallel cultures at the time of biomarker measurements, indicated as SRB endpoints. For proliferation assays for adherent cell types, individual cell types are cultured at sub-confluence and relative cell numbers quantified by SRB staining at time points optimized for each system (48 h: 3C and CASM3C systems; 72 h: BT and HDF3CGF systems; 96 h: SAg system). SRB was performed by staining cells with 0.1% SRB after fixation with 10% TCA and reading wells at 560 nm.Viability and proliferation of PBMC (T cells) was quantified by Alamar Blue reduction for the SAg and BT systems. For PBMC viability (referred to as PBMC Cytotoxicity within the assay endpoint names), cells were plated (75,000/well in a 96-well plate) and then chemical samples added for 1 h before addition of activators, SEB and TSST-1 (20 ng/mL final concentration each). Cells were incubated for 90 h. Then, Alamar Blue (20 uL/well) (Invitrogen, Cat DAL1100) was added for 6 h, and the plates were read with a fluorescence microplate reader at 546/580 nm (excitation/emission). For PBMC proliferation, cells were plated and activated as above but incubated for only 16 h prior to addition of Alamar Blue. Plates were read after 6 h.

SMILES | AC50 | outcome
Cc1nccn1-c1ccc(Sc2cccc(C3(C(N)=O)CCOCC3)c2)cc1 | 11 µM (active) | 
CCCCCCCC/C=C\CCCCCCCC(=O)OC[C@@H](O)[C@H]1OC[C@H](O)[C@H]1O |  | inactive
OC[C@H]1O[C@@](CO)(O[C@H]2O[C@H](CO)[C@@H](O)[C@H](O)[C@H]2O)[C@@H](O)[C@@H]1O |  | inactive
O=S(=O)(O)CCC(F)(F)C(F)(F)C(F)(F)C(F)(F)C(F)(F)C(F)(F)F |  | inactive
CCCCCOC(C)=O |  | inactive
CCCC(CCC)C(=O)O |  | inactive
CCOc1ccc2[nH]cc(C(=O)NCc3ccccc3)c(=O)c2n1 |  | inactive
COS(C)(=O)=O |  | inactive
O=S(=O)(O)c1ccc(N=Nc2c(O)ccc3cc(S(=O)(=O)O)ccc23)cc1 |  | inactive
CCc1ccc(O)c(C(C)(C)C)c1 | 30.4 µM (active) | 
O=C(O)c1cccc(C(=O)O)c1 |  | inactive
Cc1ncc([C@@H](CCCCCCc2ccc3c(n2)NCCC3)CC(=O)O)cn1 | 1.02 µM (active) | 
O=C(Cl)C(F)(F)C(F)(F)C(F)(F)C(=O)Cl |  | inactive
CCCCCCCCCC |  | inactive
CCc1cccc(CC)c1N |  | inactive
c1ccc2ncccc2c1 |  | inactive
NNC(=O)c1ccncc1 |  | inactive
FC(F)C(F)(F)COCC1CO1 (stereo not given) |  | inactive
C[C@@H](Oc1ccc(CNC(=O)c2cccnc2Oc2ccc3c(c2)OCO3)c(F)c1)C(=O)O |  | inactive
FC(F)(F)COC(OCC(F)(F)F)OCC(F)(F)F |  | inactive

SMILES | AC50 | outcome
CC(C)C(=O)Nc1ccc([N+](=O)[O-])c(C(F)(F)F)c1 |  | inactive
C[Si](C)(C)C(F)(F)C(F)(F)C(F)(F)F |  | inactive
FC(F)=C(F)C(F)(F)C(F)(F)C(F)(F)C(F)(F)C(F)(F)C(F)(F)F |  | inactive
Cn1c(=O)c2[nH]cnc2n(C)c1=O |  | inactive
CCCCCCCC1CCC(=O)O1 (stereo not given) |  | inactive
CCCCC(CC)C(=O)OCCOCCOCCOC(=O)C(CC)CCCC (stereo not given) |  | inactive
NC(=O)N1c2ccccc2C=Cc2ccccc21 |  | inactive
c1ccc2cc3ccccc3cc2c1 |  | inactive
NC(N)=O |  | inactive
CC[C@H](C)C(=O)O[C@H]1C[C@H](O)C=C2C=C[C@H](C)[C@H](CC[C@@H](O)C[C@@H](O)CC(=O)O)[C@H]21 |  | inactive
O=C(O)[C@H](O)[C@@H](O)C(=O)O |  | inactive
Cc1ccc(S(=O)(=O)NC(=O)NN2CCCCCC2)cc1 |  | inactive
FC(F)(F)C(F)(F)C(F)(F)C(F)(F)C(F)(F)C(F)(F)I |  | inactive
O=C1CN(N=Cc2ccc([N+](=O)[O-])o2)C(=O)N1 |  | inactive
CC(C)CCCCCCOC(=O)C1CCCCC1C(=O)OCCCCCCC(C)C (stereo not given) |  | inactive
O=C(O)c1ccc2c(c1)nc(C(=O)NC1CCN(C3CC3)CC1)n2Cc1cc(-c2ccc(Cl)s2)on1 |  | inactive
O=c1[nH]cnc2c1ncn2[C@H]1CC[C@@H](CO)O1 |  | inactive
CCCOc1ccc(S(=O)(=O)N2CCN(CC)CC2)cc1-c1nc2c(CC)n(Cc3ccccn3)nc2c(=O)[nH]1 |  | inactive
CCCCCCCCCCCCCCO | 30.4 µM (active) | 
S=P(N1CC1)(N1CC1)N1CC1 |  | inactive

Source: PubChem BioAssay (EPA / NIEHS)
